Calls of active or inactive are those of the source.

This assay can be described thus: yeast growth modulation, basal conditions, primary screen, YJM789 clinical isolate, OD600, 24 h (AID 1089).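 Also: growth of clinical yeast isolate S. cerevisiae YJM 789 seeded 1000 cells per well; test concentration not given here.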 Conditions: S. cerevisiae YJM789 growth, higher = more signal, called active from +8 up or from −8 down.
In the case of `Cc1ccc(NN2C(C(O)c3c(F)cccc3Cl)C=CC3C(=O)N(C4CCCCC4)C(=O)C32)cc1` (stereo unspecified), the z-score was -0.58 (inactive).

For `CC(C)N1C(=O)C[C@@](C(=O)O)(c2ccc([N+](=O)[O-])cc2)[C@H]1c1ccc(CO)cc1`, the z-score was 0.548 (inactive).

`CCCN1C(=O)[C@@]2(Cc3ccccc31)N=C(c1ccc(OCCCO)cc1)O[C@H]2c1ccccc1`: the z-score was -0.306 (inactive).

Take `C=CCN1C(=O)[C@]2(CCS(=O)(=O)c3ccccc3)N=C(c3ccc(OCCCO)cc3)O[C@@H]2c2ccccc21`: the z-score was -0.523 (inactive).

For `C=CC[C@@]1(C(=O)NCCCOC)N=C(c2ccc(OCCCO)cc2)O[C@@H]1c1ccccc1`, the z-score is -3.84 (inactive).

In the case of `COC(=O)c1c(CC[C@@H](CO)NC(=O)N2CCC[C@H]2Cn2cc(C3(O)CCCCC3)nn2)oc(C(C)=O)c1C(=O)OC`, the z-score was 0.752 (inactive).

For `COCC(=C=CC[C@H](O)c1ccc(OCCO)cc1)CCO`, the z-score is 0.028 (inactive).

`C=CCNC(=O)[C@@H]1[C@H]2C(=O)O[C@H](c3ccccc3)[C@H](c3ccccc3)N2[C@H](c2ccccc2OCCO)[C@@]12C(=O)N(C(=O)OCCOC)c1ccc(C#CC3(O)CCCCCC3)cc12`: the z-score was 0.0171 (inactive).

For `COc1ccc([Si](C)(C)[C@@H]2[C@@H](CCO)O[C@]3(C(=O)N(Cc4ccccc4)c4ccc(N5C(=O)c6cccc7cccc5c67)cc43)[C@H]2C)cc1`, the z-score is 0.849 (inactive).

For `C=CC[C@]1(C(=O)N2CCCCC2)N=C(c2ccc(OCCCO)cc2)O[C@H]1c1ccccc1CN=[N+]=[N-]`, the z-score is -1.66 (inactive).

In the case of `COC(=O)C1(CC(C)C)C=C2C(=C(c3ccccc3)C(=O)C2C)CN1` (stereo unspecified), the z-score was -0.201 (inactive).

Turning to `COc1ccc(CCNC(=O)[C@@H]2c3ccccc3C(=O)N(C3CCCCC3)[C@H]2c2ccc(CO)cc2)cc1`, the z-score is -0.395 (inactive).

As to `CCCCCN1CC=CC23O[C@@H]4C=CCCOC(=O)C4[C@H]2C(=O)N(CCCCCCO)[C@@H]3C1=O` (stereo partly specified), the z-score is -0.0966 (inactive).

On to `CCOC(=O)C[C@H]1[C@H](OC(=O)c2ccc(-c3ccccc3)cc2)[C@@H](NC(=O)CC(C)C)c2cc(OCCCO)ccc2N1C(=O)c1ccc2ccccc2n1`, for which the z-score was -1.13 (inactive).

Consider `COC(=O)C(CC#Cc1ccc2c(c1)[C@]1(C(=O)N2)[C@H](c2ccc(O)cc2)N2[C@H](c3ccccc3)[C@H](c3ccccc3)OC(=O)[C@H]2[C@@H]1C(=O)NC[C@H](O)c1ccccc1)C(=O)OC`, for which the z-score is 0.31 (inactive).

`COC(=O)[C@]1(CCS(=O)(=O)c2ccccc2)N=C(c2ccc(OCCCO)cc2)O[C@@H]1c1ccccc1N=[N+]=[N-]`: the z-score was 0.764 (inactive).

Consider `O=C1C2C=CC(C(O)C3CC=CCC3)N(Nc3ccccc3)C2C(=O)N1c1ccccc1` (stereo unspecified), for which the z-score is 0.399 (inactive).

As to `CCOC(=O)C[C@H]1[C@H](OC(=O)c2cc3ccccc3oc2=O)[C@@H](NC(=O)c2ccccc2)c2cc(OCCCO)ccc2N1C(=O)c1ccccc1`, the z-score was 0.126 (inactive).

Take `COc1ccc([Si](C)(C)[C@H]2[C@H](CC(=O)N3Cc4ccccc4C[C@H]3CO)O[C@@]3(C(=O)N(Cc4ccc(N5CCOC5=O)cc4)c4ccccc43)[C@@H]2C)cc1`: the z-score is -1.31 (inactive).

Regarding `CC1CC/C=C\[C@H]2OC34C=CCN(C(C)C)C(=O)[C@H]3N(CCO)C(=O)[C@@H]4C2C(=O)O1` (stereo partly specified), the z-score is 0.114 (inactive).

Take `COCCCNC(=O)[C@@H]1c2ccccc2C(=O)N(C(C)C)[C@H]1c1ccc(CO)cc1`: the z-score is 0.602 (inactive).

On to `COc1cccc(C)c1NC(=O)O[C@H]1[C@H](OC(=O)Nc2ccccc2-c2ccccc2)[C@H](OC(=O)Nc2ccccc2-c2ccccc2)[C@@H](OC)O[C@@H]1CO`, for which the z-score is 1.24 (inactive).

In the case of `CC(C)c1ccc(NN2C(C(O)c3ccc(F)cc3)C=CC3C(=O)N(c4ccccc4)C(=O)C32)cc1` (stereo unspecified), the z-score was 1.22 (inactive).

For the molecule `C#CCN(Cc1ccccc1Br)[C@H](/C=C/c1ccccc1)[C@@H](O)Cc1ccccc1`, the z-score is 0.737 (inactive).

Take `[N-]=[N+]=Nc1ccccc1C[C@]1(C(=O)NCC(O)CO)COC(c2ccc(OCCCO)cc2)=N1` (stereo partly specified): the z-score was 0.887 (inactive).

Regarding `O=C1O[C@@H](c2ccccc2)[C@@H](c2ccccc2)N2[C@@H](c3ccc(OCCO)cc3)[C@]3(C(=O)Nc4ccc(C#CC5=CCCCC5)cc43)[C@@H](C(=O)NC[C@H](O)c3ccccc3)[C@H]12`, the z-score is 1.99 (inactive).

In the case of `CCCC=C(CCC)[C@@H](NS(=O)(=O)c1ccc(C(F)(F)F)cc1)c1ccccc1`, the z-score is 1.22 (inactive).

`CCCCCCCCCC(O)C1C=CC2C(=O)N(c3ccccc3)C(=O)C2N1Nc1cc(OC)c(OC)c(OC)c1` (stereo unspecified): the z-score is 1.13 (inactive).

As for `O=C(c1ccccc1)N1C(=O)[C@]2(Cc3ccccc31)N=C(c1ccc(OCCCO)cc1)O[C@@H]2c1ccccc1`, the z-score was 0.525 (inactive).

Consider `CCCCC=C[C@@H](NC(=O)OCc1ccccc1Cl)c1ccccc1`, for which the z-score was 0.952 (inactive).

As for `COc1cc(C(O)C2C=CC3C(=O)N(C)C(=O)C3N2Nc2ccccc2)cc(OC)c1OC` (stereo unspecified), the z-score was 0.0446 (inactive).

On to `C=CC[C@H](OC(=O)Nc1ccc(SC)cc1)c1ccc(O)c2ccccc12`, for which the z-score is -23.9 (active).

In the case of `[N-]=[N+]=Nc1ccccc1C[C@@]1(C(=O)N2CCOCC2)N=C(c2ccc(OCCCO)cc2)O[C@@H]1c1ccccc1`, the z-score is -1.41 (inactive).

`COc1ccc(C(=O)Nc2ccc(CN3C(=O)[C@]4(O[C@H](CC(=O)N5Cc6ccccc6C[C@H]5CO)[C@@H]([Si](C)(C)c5ccc(OC)cc5)[C@@H]4C)c4ccccc43)cc2)cc1`: the z-score is 0.186 (inactive).

For `C=CCNC(=O)[C@@H]1[C@H]2C(=O)O[C@H](c3ccccc3)[C@H](c3ccccc3)N2[C@H](c2ccc(O)cc2)[C@@]12C(=O)N(C(=O)OCCOC)c1ccc(C#CC3=CCCCC3)cc12`, the z-score is 0.675 (inactive).

Regarding `C=CCOC(=O)[C@@]1(Cc2ccccc2)C[C@H]2CO[C@H](c3ccc(OC)cc3)N2C1=O`, the z-score was -2.65 (inactive).
